TDP1 block: blocks human tyrosyl-DNA phosphodiesterase 1. Q9NUW8. recombinant TDP1, AlphaScreen DNA substrate cleavage. Potency, µM (highest dose often 130 µM), for inactives: at the top dose activity change, negative = inhibition, hits mostly inhibitors. actives 0.28% (n = 350,000); also: potency is read from the fitted curve at half-maximal effect; % is scaled to controls: 0 for no effect and ±100 for the full control effect; nearly all actives have a fitted effect of over 40% in size
Target sequence (Q9NUW8 whole entry, looked up): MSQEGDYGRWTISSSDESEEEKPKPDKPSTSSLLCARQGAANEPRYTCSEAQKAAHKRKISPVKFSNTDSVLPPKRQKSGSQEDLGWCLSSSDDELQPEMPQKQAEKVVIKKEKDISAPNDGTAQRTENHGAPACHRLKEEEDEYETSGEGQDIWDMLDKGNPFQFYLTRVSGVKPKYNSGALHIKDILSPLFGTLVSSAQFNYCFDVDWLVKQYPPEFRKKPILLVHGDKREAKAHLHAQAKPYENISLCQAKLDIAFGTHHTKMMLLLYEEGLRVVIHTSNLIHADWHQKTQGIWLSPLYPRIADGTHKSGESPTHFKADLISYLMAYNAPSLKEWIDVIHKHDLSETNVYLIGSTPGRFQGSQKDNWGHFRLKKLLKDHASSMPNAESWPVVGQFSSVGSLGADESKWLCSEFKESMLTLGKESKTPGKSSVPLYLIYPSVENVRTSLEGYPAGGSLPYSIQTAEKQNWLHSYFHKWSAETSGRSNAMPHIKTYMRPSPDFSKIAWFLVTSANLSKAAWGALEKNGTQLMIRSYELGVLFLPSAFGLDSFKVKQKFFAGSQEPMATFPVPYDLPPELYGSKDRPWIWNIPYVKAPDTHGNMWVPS
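Enzyme-compound mixtures sat 15 min at room temperature, followed by a 5 min reaction with 15 nM final substrate and 10 min with AlphaScreen beads. Recombinant human Tdp1 was used at 1 nM final.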
DT40 TDP1 CPT: DT40-hTDP1 cell growth loss with CPT. actives 12% (n = 420,000). chicken DT40 Tdp1-/-;hTDP1 cells + 20 nM CPT, ATP luminescence, 48 h. AID 686979. Potency, µM (titrated, usually from 46.2 µM), without a hit: at the top dose activity change, negative = growth inhibition, most hits filed as inhibitors; also: potency is read from the fitted curve at half-maximal effect; % is scaled to controls: 0 for no effect and ±100 for the full control effect; nearly all actives have a fitted effect of over 55% in size
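Chicken DT40 Tdp1-/- cells complemented with human TDP1, 400 cells/well, exposed to compounds plus 20 nM camptothecin for at least 48 h at 37 C; viability read as ATP content by CellTiter-Glo luminescence.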
HepG2 viability: kills HepG2 cells in TGF-b inhibitor counter-screen; actives 0.76% (n = 410,000); HepG2 CAGA-GFP viability, ATP luminescence, 18 h; AID 588856; Potency, µM (doses to about 46.1 µM), for the others: at the highest dose activity change, negative = cytotoxicity, hits mostly cytotoxic; also: potency is read from the fitted curve at half-maximal effect
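CellTiter-Glo luminescence gave cytotoxicity after 18 hours at 37 degrees C. The cells were HepG2 CAGA-GFP in 1% FBS DMEM, stimulated with 500 pg/mL TGF-beta after compound addition. %Activity was normalised to no-cell wells (complete cell-killing) and DMSO (no toxicity), and curves were fitted and classified.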
TGFb SMAD3 inh: blocks TGF-b signaling. AID 588855. HepG2 CAGA-GFP TGF-b/SMAD3 reporter, GFP fluorescence, 18 h; TGF-beta stimulated, 500 pg/mL final. Potency, µM (titrated, usually from 46.1 µM), without a hit: at the highest dose activity, negative = inhibition, actives largely listed as inhibitors. actives 1.2% (n = 410,000); also: potency is read from the fitted curve at half-maximal effect; % is scaled to controls: 0 for no effect and ±100 for the full control effect; nearly all actives have a fitted effect of over 65% in size
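HEPG2 CAGA-GFP cells (1000/well, DMEM with 1% FBS) were pre-incubated 2 h at 37 degrees C, given compound by pin tool, then stimulated with TGF-beta at 500 pg/mL final for 18 h before per-cell GFP fluorescence imaging.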
TDP1 cell noCPT: qHTS for Inhibitors of human tyrosyl-DNA phosphodiesterase 1 (TDP1): qHTS in cells in absence of CPT; DT40 Tdp1-/- hTDP1 cells, no CPT, ATP luminescence, 48 h; Potency, µM (series often up to 46.2 µM), inactives show top-dose activity change, negative = growth inhibition, actives largely listed as inhibitors; actives 15% (n = 420,000); AID 686978, 2013; also: potency is read from the fitted curve at half-maximal effect; % is scaled to controls: 0 for no effect and ±100 for the full control effect; nearly all actives have a fitted effect of over 55% in size
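Luminescent ATP content (CellTiter-Glo) served as the growth readout. Knockout chicken DT40 cells expressing human TDP1 were exposed to compounds without camptothecin for a minimum 48 hr at 37 °C.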
IL-1B inflam inh: inflammasome signaling inhibition, IL-1 beta readout | THP-1 LPS/ATP IL-1B secretion, AlphaLISA, 16 h; active compounds read low | actives 4.7% (n = 360,000) | activity change, % at 57.5 µM; in the data active = activity change below about -50%; inconclusive = mostly about -30% to -49%; also: % is scaled to controls: 0 for no effect and ±100 for the full control effect
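Secreted IL-1B measured by AlphaLISA bead assay after 16 h compound exposure of THP-1 cells; compounds (final up to 57.5 uM) added 1 h before LPS (250 ng/mL) and ATP (1.25 mM) stimulation; lower signal means less secretion.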
Active calls of the source: *; [ ] = another dose, or the depositor's remark. Sampled rows, rich in hits. Any-hit rate of the full collection: about 19%. Unless noted, calls follow the shape of the dose curve; as a rule, active = well fitted curve in the direction sought with a large enough effect; inconclusive = small, poorly fitted or top-dose-only effect, or another doubt; inactive = no such curve, though single readings can be large; an effect the other way counts as inactive or inconclusive.

`CCC(C)[C@H](NC(=O)N1CCn2c1nc1ccccc12)C(=O)NCCc1ccccc1` (stereo not given in full) gave TDP1 block 4%, DT40 TDP1 CPT 21µM*, HepG2 viability 3%, TGFb SMAD3 inh inconclusive, TDP1 cell noCPT inconclusive and IL-1B inflam inh -59*.
`Cn1c(=O)c2c(ncn2CC(=O)N/N=C/c2c[nH]c3ccccc23)n(C)c1=O` gave TDP1 block 79µM*.
`O=C1c2cccc3cc([N+](=O)[O-])cc(c23)C(=O)N1CC1CCCO1` (stereo not given) gave TDP1 block 3%, DT40 TDP1 CPT 7.3µM*, HepG2 viability -18%, TGFb SMAD3 inh 4%, TDP1 cell noCPT 6.5µM* and IL-1B inflam inh -72*.
`Cc1cccc(NS(=O)(=O)c2ccc(C)c(C(=O)NCC(c3cccs3)N3CCOCC3)c2)c1` (stereo not given) gave DT40 TDP1 CPT inconclusive, HepG2 viability -8%, TGFb SMAD3 inh -9%, TDP1 cell noCPT 16µM* and IL-1B inflam inh 0.
`CCCCNS(=O)(=O)c1cc(-c2nn(C)c(=O)c3ccccc23)ccc1C` gave DT40 TDP1 CPT inconclusive, HepG2 viability -1%, TGFb SMAD3 inh 0%, TDP1 cell noCPT -1% and IL-1B inflam inh -65*.
O=C(Oc1ccccc1)N1CCC2(CC1)CN(c1ccncc1)C2 was read as DT40 TDP1 CPT 13µM* and TDP1 cell noCPT 10µM*.
For Cc1ccc(NC(=O)c2ncn(CCCNCc3ccccc3)n2)cc1C the results were DT40 TDP1 CPT inconclusive, HepG2 viability -34%, TGFb SMAD3 inh -1%, TDP1 cell noCPT inconclusive and IL-1B inflam inh inconclusive.
Screening Cc1ccc(-c2noc(CN(C(=O)COc3cc(C)cc(C)c3C)C(C)C)n2)cc1 returned TDP1 block 1%, DT40 TDP1 CPT 23µM*, HepG2 viability -15%, TGFb SMAD3 inh inconclusive and TDP1 cell noCPT inconclusive.
COc1ccc2c(c1)c(=O)c(C(=O)c1ccccc1)cn2Cc1ccccc1 was read as TDP1 block 4%, DT40 TDP1 CPT -7%, HepG2 viability -18%, TGFb SMAD3 inh -2%, TDP1 cell noCPT -14% and IL-1B inflam inh -5.
`N#CCCN(CCC#N)C(=S)NC1CC2C=CC1C2` (stereo not given) gave TDP1 block 4%, DT40 TDP1 CPT -12%, HepG2 viability 21%, TGFb SMAD3 inh 12%, TDP1 cell noCPT -13% and IL-1B inflam inh 21.
For O=C(Nc1cc(C(F)(F)F)ccc1Cl)c1cc(-c2ccc3c(c2)OCCO3)on1 the results were TDP1 block 1%, DT40 TDP1 CPT inconclusive, HepG2 viability 3%, TGFb SMAD3 inh 32% and TDP1 cell noCPT inconclusive.
`Cc1cccc(N(Cc2ccccc2)C(=O)c2cccc(S(=O)(=O)N3CC(C)OC(C)C3)c2)c1` (stereo not given) gave TDP1 block 7%, DT40 TDP1 CPT 12µM*, HepG2 viability 19%, TGFb SMAD3 inh inconclusive, TDP1 cell noCPT 10µM* and IL-1B inflam inh 6.
For CC(C)(C)n1ncc2c(=O)n(Cc3cccc(C#N)c3)cnc21 the results were HepG2 viability -32% and TGFb SMAD3 inh -3%.
Cc1cc(OCC(=O)N(Cc2ccccc2)C2CCS(=O)(=O)C2)ccc1Cl (stereo not given) was read as TDP1 block 2%, DT40 TDP1 CPT -26%, HepG2 viability -1%, TGFb SMAD3 inh -15%, TDP1 cell noCPT -3% and IL-1B inflam inh -24.
Screening COc1ccccc1CN(C(=O)c1cnccn1)C(C(=O)NC1CCCCC1)c1cc(OC)c(OC)c(OC)c1 (stereo not given) returned DT40 TDP1 CPT 13%, HepG2 viability -11%, TGFb SMAD3 inh 19%, TDP1 cell noCPT 9% and IL-1B inflam inh 1.
Screening C=CCn1c(NC(=O)c2ccccc2Cl)c(C#N)c2nc3ccccc3nc21 returned TDP1 block 5%, DT40 TDP1 CPT 16µM*, HepG2 viability -49%, TGFb SMAD3 inh -23%, TDP1 cell noCPT 21µM* and IL-1B inflam inh -60*.
For COc1ccc(CNC(=O)CNC(C)c2ccc(F)cc2)cc1 (stereo not given) the results were DT40 TDP1 CPT -10%, HepG2 viability 8%, TGFb SMAD3 inh -3%, TDP1 cell noCPT -3% and IL-1B inflam inh inconclusive.
For O=C(c1ccc(Cl)cc1)C1C2C(=O)N(c3ccccc3)C(=O)C2C2CCCN21 (stereo not given) the results were TDP1 block 8%, DT40 TDP1 CPT 0%, HepG2 viability 18%, TGFb SMAD3 inh 17%, TDP1 cell noCPT -11% and IL-1B inflam inh 38.
CNS(=O)(=O)c1cccc(C(=O)OCC(=O)N2CC(C)OC(C)C2)c1 (stereo not given) was read as TDP1 block -6%, DT40 TDP1 CPT -11%, HepG2 viability -4%, TGFb SMAD3 inh -12%, TDP1 cell noCPT 3% and IL-1B inflam inh 8.
Screening COc1ccc([C@H]2CC(=O)C=C(c3ccc(C(F)(F)F)c(C(F)(F)F)c3)C2)cc1OC returned TDP1 block 1%, DT40 TDP1 CPT inconclusive, HepG2 viability 2%, TGFb SMAD3 inh -1%, TDP1 cell noCPT inconclusive and IL-1B inflam inh -78*.
CN(C)S(=O)(=O)c1ccc2c(c1)N(CC(=O)N1CCN(c3ccccc3F)CC1)CCS2 was read as TDP1 block 2%, HepG2 viability -1% and TGFb SMAD3 inh -1%.
Cc1cccc(N2CCN(C(=O)c3ccc(Cl)c(S(=O)(=O)NCc4ccco4)c3)CC2)c1C was read as TDP1 block 3%, DT40 TDP1 CPT inconclusive, HepG2 viability -2%, TGFb SMAD3 inh -12%, TDP1 cell noCPT inconclusive and IL-1B inflam inh 13.
Screening CC(C)c1ccc(-c2nn(-c3ccccc3)cc2C2C(C#N)=C(N)OC3=C2C(=O)CC(C)(C)C3)cc1 (stereo not given) returned TDP1 block 7%, DT40 TDP1 CPT inconclusive, HepG2 viability -32%, TGFb SMAD3 inh inconclusive, TDP1 cell noCPT 18µM* and IL-1B inflam inh -29.
Screening CCCN1C(=O)/C(=C\C=C2/C=CN(CC)c3ccccc32)SC1=S returned TDP1 block 5%, DT40 TDP1 CPT inconclusive, HepG2 viability 1%, TGFb SMAD3 inh -4%, TDP1 cell noCPT 10µM* and IL-1B inflam inh -12.

Screening data from PubChem BioAssay.
